According to the supplement of paper PMC6411743:
± gives the standard deviation of the averaged measurements. The full data set covers some 6,500 targets. This sample favours those with the largest changes.

UniProt P08621, sequence (P08621 whole entry): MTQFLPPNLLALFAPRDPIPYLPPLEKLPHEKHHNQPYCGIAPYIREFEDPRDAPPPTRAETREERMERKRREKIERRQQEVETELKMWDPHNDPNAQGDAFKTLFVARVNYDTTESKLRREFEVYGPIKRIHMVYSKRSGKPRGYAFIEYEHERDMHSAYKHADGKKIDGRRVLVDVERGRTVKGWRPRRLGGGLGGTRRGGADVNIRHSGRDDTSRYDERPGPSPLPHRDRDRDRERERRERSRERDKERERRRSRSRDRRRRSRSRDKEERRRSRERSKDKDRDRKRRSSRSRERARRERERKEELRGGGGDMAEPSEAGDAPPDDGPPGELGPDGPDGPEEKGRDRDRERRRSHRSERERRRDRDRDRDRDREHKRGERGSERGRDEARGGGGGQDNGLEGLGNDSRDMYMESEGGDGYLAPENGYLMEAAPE
UniProt P53677, sequence (P53677 whole entry): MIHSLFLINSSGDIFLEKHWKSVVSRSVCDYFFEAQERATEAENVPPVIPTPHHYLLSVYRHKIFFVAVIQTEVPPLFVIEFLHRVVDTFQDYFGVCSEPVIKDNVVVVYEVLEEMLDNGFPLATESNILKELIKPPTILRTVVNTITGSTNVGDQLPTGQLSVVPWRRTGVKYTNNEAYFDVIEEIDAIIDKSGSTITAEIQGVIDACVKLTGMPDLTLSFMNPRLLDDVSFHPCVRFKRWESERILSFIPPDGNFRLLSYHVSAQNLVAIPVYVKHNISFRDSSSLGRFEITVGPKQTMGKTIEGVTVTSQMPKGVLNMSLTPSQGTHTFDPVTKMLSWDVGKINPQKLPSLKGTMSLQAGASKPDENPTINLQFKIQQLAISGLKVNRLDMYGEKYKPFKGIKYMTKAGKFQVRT
UniProt O95786, sequence (O95786 whole entry): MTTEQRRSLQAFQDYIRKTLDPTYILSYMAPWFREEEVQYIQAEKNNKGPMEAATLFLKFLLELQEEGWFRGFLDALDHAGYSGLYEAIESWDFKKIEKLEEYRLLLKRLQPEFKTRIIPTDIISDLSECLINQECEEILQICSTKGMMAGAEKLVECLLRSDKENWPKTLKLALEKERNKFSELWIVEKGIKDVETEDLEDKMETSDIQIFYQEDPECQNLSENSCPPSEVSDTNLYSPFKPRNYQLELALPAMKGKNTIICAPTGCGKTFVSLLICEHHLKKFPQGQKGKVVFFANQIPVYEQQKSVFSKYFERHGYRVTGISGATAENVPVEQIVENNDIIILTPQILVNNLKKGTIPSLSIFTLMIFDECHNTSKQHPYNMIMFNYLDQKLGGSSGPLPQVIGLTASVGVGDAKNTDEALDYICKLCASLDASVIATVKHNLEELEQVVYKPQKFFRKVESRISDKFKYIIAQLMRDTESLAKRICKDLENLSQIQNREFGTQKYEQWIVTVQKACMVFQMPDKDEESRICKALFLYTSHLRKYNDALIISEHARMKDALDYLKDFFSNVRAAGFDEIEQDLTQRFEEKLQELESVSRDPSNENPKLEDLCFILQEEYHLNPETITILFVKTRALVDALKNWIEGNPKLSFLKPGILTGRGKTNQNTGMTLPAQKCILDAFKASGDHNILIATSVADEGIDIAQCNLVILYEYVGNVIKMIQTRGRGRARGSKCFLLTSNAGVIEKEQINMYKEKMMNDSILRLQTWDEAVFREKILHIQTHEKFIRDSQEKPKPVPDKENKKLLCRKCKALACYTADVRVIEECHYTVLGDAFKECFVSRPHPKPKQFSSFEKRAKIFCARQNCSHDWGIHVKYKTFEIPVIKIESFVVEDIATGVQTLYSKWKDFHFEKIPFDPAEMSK
UniProt Q07021, sequence (Q07021 whole entry): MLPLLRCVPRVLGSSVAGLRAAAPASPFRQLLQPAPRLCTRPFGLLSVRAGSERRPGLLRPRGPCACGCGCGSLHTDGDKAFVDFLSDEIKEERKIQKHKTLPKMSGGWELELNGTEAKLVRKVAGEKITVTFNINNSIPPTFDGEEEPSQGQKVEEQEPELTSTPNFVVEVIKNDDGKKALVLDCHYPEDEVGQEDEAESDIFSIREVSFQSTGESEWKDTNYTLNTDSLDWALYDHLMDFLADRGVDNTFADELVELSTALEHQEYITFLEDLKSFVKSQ
UniProt O95757, sequence (O95757 whole entry): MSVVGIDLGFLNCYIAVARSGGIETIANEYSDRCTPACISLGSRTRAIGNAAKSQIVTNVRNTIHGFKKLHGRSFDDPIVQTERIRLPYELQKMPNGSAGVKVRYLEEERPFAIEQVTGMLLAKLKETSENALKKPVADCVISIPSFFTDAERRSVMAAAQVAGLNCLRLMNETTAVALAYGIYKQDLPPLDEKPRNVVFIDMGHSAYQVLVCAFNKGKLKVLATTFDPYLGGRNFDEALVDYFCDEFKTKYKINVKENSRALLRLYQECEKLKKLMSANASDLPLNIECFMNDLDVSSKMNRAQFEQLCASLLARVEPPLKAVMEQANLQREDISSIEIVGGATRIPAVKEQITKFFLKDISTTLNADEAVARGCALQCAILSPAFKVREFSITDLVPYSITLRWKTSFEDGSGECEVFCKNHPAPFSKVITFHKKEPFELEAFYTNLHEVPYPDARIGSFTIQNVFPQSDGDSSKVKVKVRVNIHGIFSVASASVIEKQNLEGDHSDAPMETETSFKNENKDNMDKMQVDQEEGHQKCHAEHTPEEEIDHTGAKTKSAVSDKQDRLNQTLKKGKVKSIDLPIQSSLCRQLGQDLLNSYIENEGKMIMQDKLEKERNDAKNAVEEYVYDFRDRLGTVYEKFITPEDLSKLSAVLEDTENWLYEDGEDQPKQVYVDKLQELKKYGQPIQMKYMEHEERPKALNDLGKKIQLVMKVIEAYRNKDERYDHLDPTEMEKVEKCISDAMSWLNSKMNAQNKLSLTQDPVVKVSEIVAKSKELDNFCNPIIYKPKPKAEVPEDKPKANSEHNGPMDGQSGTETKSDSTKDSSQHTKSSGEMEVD
UniProt O75718, sequence (O75718 whole entry): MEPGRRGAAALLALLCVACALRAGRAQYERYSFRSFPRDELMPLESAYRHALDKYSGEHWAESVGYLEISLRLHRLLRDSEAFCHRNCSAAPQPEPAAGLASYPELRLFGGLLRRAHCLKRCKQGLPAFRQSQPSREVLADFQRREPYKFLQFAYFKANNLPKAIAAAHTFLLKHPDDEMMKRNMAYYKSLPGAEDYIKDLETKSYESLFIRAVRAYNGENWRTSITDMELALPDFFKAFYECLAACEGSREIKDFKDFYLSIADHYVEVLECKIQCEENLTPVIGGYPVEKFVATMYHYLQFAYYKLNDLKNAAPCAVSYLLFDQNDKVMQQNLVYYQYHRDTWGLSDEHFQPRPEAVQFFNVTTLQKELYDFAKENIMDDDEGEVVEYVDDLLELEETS
UniProt P63218, sequence (P63218 whole entry): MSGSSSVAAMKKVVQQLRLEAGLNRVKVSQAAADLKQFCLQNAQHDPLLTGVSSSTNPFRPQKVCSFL
UniProt P23434, sequence (P23434 whole entry): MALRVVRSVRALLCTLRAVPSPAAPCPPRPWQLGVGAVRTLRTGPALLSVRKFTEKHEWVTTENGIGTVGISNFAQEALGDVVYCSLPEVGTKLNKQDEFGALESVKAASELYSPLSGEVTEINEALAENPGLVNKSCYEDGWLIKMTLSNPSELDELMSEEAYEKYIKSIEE
UniProt O75400, sequence (O75400 whole entry): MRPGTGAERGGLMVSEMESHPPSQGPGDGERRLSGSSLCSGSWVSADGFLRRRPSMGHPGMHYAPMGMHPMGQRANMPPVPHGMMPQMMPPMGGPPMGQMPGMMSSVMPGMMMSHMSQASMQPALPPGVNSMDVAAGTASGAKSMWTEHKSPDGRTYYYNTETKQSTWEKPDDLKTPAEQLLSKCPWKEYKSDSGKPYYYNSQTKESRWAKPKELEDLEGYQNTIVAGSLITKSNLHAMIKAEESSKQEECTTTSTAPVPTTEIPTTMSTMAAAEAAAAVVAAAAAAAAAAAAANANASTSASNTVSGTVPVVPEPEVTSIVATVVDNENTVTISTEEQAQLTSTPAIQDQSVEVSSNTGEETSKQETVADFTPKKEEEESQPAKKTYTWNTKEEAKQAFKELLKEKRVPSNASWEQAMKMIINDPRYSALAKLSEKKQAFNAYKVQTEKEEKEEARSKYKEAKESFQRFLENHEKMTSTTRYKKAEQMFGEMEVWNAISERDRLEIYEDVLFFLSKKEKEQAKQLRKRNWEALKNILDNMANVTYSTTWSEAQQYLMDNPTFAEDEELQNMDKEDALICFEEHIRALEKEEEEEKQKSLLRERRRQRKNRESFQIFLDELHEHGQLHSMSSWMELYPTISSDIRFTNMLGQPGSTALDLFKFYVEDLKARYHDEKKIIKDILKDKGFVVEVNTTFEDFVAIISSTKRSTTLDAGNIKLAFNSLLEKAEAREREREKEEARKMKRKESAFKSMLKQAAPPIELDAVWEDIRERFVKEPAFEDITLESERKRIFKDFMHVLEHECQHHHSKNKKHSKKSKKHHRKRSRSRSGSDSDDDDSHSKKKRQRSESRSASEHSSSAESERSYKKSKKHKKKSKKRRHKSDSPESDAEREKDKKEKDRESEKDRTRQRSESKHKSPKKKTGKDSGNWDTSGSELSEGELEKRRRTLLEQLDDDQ
UniProt P05114, sequence (P05114 whole entry): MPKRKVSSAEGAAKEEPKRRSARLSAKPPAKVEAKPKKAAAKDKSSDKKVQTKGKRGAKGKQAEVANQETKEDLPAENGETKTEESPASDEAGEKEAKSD
UniProt P50897, sequence (P50897 whole entry): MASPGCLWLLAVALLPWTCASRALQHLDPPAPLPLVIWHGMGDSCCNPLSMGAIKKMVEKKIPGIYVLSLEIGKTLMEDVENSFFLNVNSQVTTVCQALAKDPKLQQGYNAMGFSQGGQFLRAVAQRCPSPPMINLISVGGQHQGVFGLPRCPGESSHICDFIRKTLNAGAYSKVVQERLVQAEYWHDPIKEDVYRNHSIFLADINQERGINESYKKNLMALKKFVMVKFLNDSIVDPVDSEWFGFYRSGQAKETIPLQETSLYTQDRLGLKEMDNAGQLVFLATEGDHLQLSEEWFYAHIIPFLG

These targets were tested with Nc1ncnc2c1ncn2[C@@H]1O[C@H](COP(=O)(O)OP(=O)(O)OP(=O)(O)O)[C@@H](O)[C@H]1O [adenosine triphosphate] (assay: NP40-soluble protein abundance relative to vehicle (solubility fold change) (ratio); higher = more soluble protein in presence of ATP). Conditions: concentration: 8mM.
How it was run: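 Values are fold changes against the detergent-processed vehicle, based on vsn-normalised intensities. Jurkat crude lysate was treated at eight concentrations from 0.1 to 10 mM (10 min at room temperature, then 3 min at 37 °C), solubilised with 0.8% NP40 and benzonase, ultracentrifuged and analysed by TMT-labelled LC-MS/MS over three independent experiments.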
Work on UniProt P62854 yielded an NP40-soluble protein abundance of 0.745 ± 0.099.
For PPT1 (UniProt P50897), the NP40-soluble protein abundance was 0.903 ± 0.016.
HMGN1 (UniProt P05114) showed an NP40-soluble protein abundance of 1.67 ± 0.38.
For UniProt O75400|O75400-2, the NP40-soluble protein abundance was 2.39 ± 0.13.
C1QBP (UniProt Q07021) was tested, and the NP40-soluble protein abundance was 1.19 ± 0.24.
Work on DDX58 (UniProt O95786) yielded an NP40-soluble protein abundance of 1.03 ± 0.056.
UniProt P63218 gave an NP40-soluble protein abundance of 0.77 ± 0.16.
GCSH (UniProt P23434) gave an NP40-soluble protein abundance of 0.915 ± 0.051.
With TOP1 (UniProt P11387) the NP40-soluble protein abundance was 1.599 ± 0.0062.
Work on JAK1 (UniProt P23458) yielded an NP40-soluble protein abundance of 1.27 ± 0.047.
For AP3M2 (UniProt P53677), the NP40-soluble protein abundance was 1.06 ± 0.051.
HSPA4L (UniProt O95757) gave an NP40-soluble protein abundance of 0.937 ± 0.036.
In the case of MRPS25 (UniProt P82663), the NP40-soluble protein abundance is reported as 0.915 ± 0.081.
Work on CRTAP (UniProt O75718) yielded an NP40-soluble protein abundance of 1.19 ± 0.033.
UniProt P08621|P08621-2 gave an NP40-soluble protein abundance of 1.88 ± 0.077.

Same assay, conditions: concentration: 10mM
ARL3 (UniProt P36405) was tested, and the NP40-soluble protein abundance was 0.946 ± 0.049.
UniProt P25398 was tested, and the NP40-soluble protein abundance was 0.779 ± 0.061.
Work on SRM (UniProt P19623) yielded an NP40-soluble protein abundance of 0.997 ± 0.068.
SFPQ (UniProt P23246) was tested, and the NP40-soluble protein abundance was 1.68 ± 0.17.
RFC3 (UniProt P40938) showed an NP40-soluble protein abundance of 1.36 ± 0.046.
PPP2CA (UniProt P67775) gave an NP40-soluble protein abundance of 0.9 ± 0.085.
Target LSM11 (UniProt P83369) has an NP40-soluble protein abundance of 1.69 ± 0.4.
With PRPF6 (UniProt O94906) the NP40-soluble protein abundance was 2.36 ± 0.21.
With GALT (UniProt P07902) the NP40-soluble protein abundance was 0.947 ± 0.02.
Work on UniProt P49761|P49761-1|P49761-3 yielded an NP40-soluble protein abundance of 2.065 ± 0.019.
Target MTHFD2 (UniProt P13995) has an NP40-soluble protein abundance of 1 ± 0.026.
GAA (UniProt P10253) gave an NP40-soluble protein abundance of 0.997 ± 0.033.
With UniProt P12268|H0Y4R1 the NP40-soluble protein abundance was 0.587 ± 0.058.
For UniProt P50750-2|P50750, the NP40-soluble protein abundance was 1.7 ± 0.1.
UniProt P50213|H0YLF8 was tested, and the NP40-soluble protein abundance was 0.932 ± 0.043.
In the case of UniProt P62854, the NP40-soluble protein abundance is reported as 0.843 ± 0.13.
Target PPT1 (UniProt P50897) has an NP40-soluble protein abundance of 0.86 ± 0.039.
HMGN1 (UniProt P05114) gave an NP40-soluble protein abundance of 1.95 ± 1.1.
UniProt O75400|O75400-2 showed an NP40-soluble protein abundance of 2.62 ± 0.2.
In the case of C1QBP (UniProt Q07021), the NP40-soluble protein abundance is reported as 0.587 ± 0.2.
Work on DDX58 (UniProt O95786) yielded an NP40-soluble protein abundance of 1.01 ± 0.055.
With UniProt P63218 the NP40-soluble protein abundance was 0.678 ± 0.18.
GCSH (UniProt P23434) was tested, and the NP40-soluble protein abundance was 0.927 ± 0.092.
TOP1 (UniProt P11387) was tested, and the NP40-soluble protein abundance was 1.78 ± 0.074.
In the case of JAK1 (UniProt P23458), the NP40-soluble protein abundance is reported as 1.26 ± 0.041.
AP3M2 (UniProt P53677) was tested, and the NP40-soluble protein abundance was 1.08 ± 0.069.
In the case of HSPA4L (UniProt O95757), the NP40-soluble protein abundance is reported as 0.949 ± 0.019.
For MRPS25 (UniProt P82663), the NP40-soluble protein abundance was 0.928 ± 0.078.
In the case of CRTAP (UniProt O75718), the NP40-soluble protein abundance is reported as 1.2 ± 0.052.
UniProt P08621|P08621-2 showed an NP40-soluble protein abundance of 1.97 ± 0.14.
